SMILES strings stand for the structures. The campaign covered roughly 69,000 compounds. About 8,600 (12%) showed an effect of 50% or more. This is one part of a sample in which strong results are shown more often than they occur.

This test relates to Plasmodium berghei. Put plainly: Screen against P. berghei liver stage (PbLuc), transformed with Luciferase, at 10uM. The test is classed as functional, HepG2. The settings on record: tested at 10 uM.
Consider `CN(Cc1c[nH]nc1-c1ccc(F)cc1F)Cc1nccn1C`, for which the INHIBITION is recorded as 52.2%.
The same measure for `CNC(=O)NC(=O)CCSc1ccccc1C`: 29.8%; for `CC(=O)Nc1nc(C2CCN(C(=O)c3cncs3)CC2)cs1`: 48.6%; for `Cc1occc1CNC(=O)C1(C)CCCN(C(=O)c2ccccc2)C1` (stereo not drawn): 58.3%.
As for `Cc1cc(CNc2cc(Cl)ccc2C)no1`, the INHIBITION is on record as -4.4%.
The same measure for `CCc1nc(CN2CCCN(CC(=O)N3CCOCC3)CC2)no1`: 13.8%.
Turning to `O=C(Cc1cccnc1)N1CCC2(CC1)CCN(C1CCOCC1)CC2`, the INHIBITION turned out to be 8.44%.
The same measure for `O=C(CC1CCN(c2cccnn2)CC1)Nc1cccnc1`: 21.1%.
The same measure for `CC(C)[C@H]1CN(Cc2ccccc2C#N)C[C@@H]1NC(=O)C1CCOCC1`: 45.9%; for `CCCn1ncc(C(=O)N(CCOC)Cc2c(C)nn(CC)c2C)c1C`: -89.3%.
The same measure for `CCc1noc(CN2CCN(C(=O)c3ccccc3F)CC2)n1`: 43.3%; for `Cc1ccc(S(=O)(=O)N2CCC(N3CCCCC3)CC2)cc1C`: 45.4%.
As to `CC(=O)N1CCC(c2nnc3ccc(C(=O)NCC(C)C)cn23)C1` (stereo not drawn), the INHIBITION is reported as 51.2%.
On to `CCCn1nc2c(cc1=O)CN(CC(=O)Nc1ccncc1)CC2`, for which the INHIBITION was 40.3%.
The same measure for `COc1ccc(C2=CCN(C(=O)CN(C)CC(C)C#N)CC2)cc1` (stereo not drawn): 46.5%; for `CS(=O)(=O)CCSc1nnc(Cc2ccccc2F)o1`: 52.6%; for `COCCOc1ccc(CNc2nc3ccccc3o2)cn1`: -11.5%.
Consider `O=C(C1CCOCC1)N1CC[C@H](O)[C@@H]1Cc1cccnc1`, for which the INHIBITION was 37.6%.
In the case of `NCC(=O)N1CCCC1c1ccc(C(=O)NCc2ccoc2)s1` (stereo not drawn) it was 64.5%; in that of `COC(=O)CSc1nnc(CCNC(=O)OC(C)(C)C)o1`, 52.5%.
In the case of `Cc1nc(-c2ccccc2C)n(CC(=O)NC2CCCC2)n1` it was 7.27%.
In the case of `CC(C)CNC(=O)[C@H]1C[C@H]2CN(C(=O)NCC3CCCCC3)C[C@@H]1O2` it was -41.9%; in that of `O=C1CC2(CCN(Cc3ccc(C(F)(F)F)nc3)CC2)CN1`, 16.43%.
For `CSc1ccc2cc(CN(C)CCc3cn[nH]c3)c(=O)[nH]c2c1`, the INHIBITION was 20.8%.
The same measure for `Cc1ccccc1S(=O)(=O)N1CCC(c2[nH]ncc2C)C1` (stereo not drawn): 11.1%.
Take `COCCN1CCn2cc(CNC(=O)C3CCC3)nc2C1`: the INHIBITION was found to be -10.3%.
The same measure for `CN1CCCN(c2ccc(F)cc2CNC(=O)c2cccnc2)CC1`: -12.2%; for `CN1[C@@H]2CC[C@H]1CN(C(=O)CCc1csc(N)n1)CC2`: 50.3%; for `CCOCCC(=O)Nc1ccnn1-c1ccc(Cl)cc1`: 12.9%.
In the case of `O=C(CN1CC(c2nc(C3CC3)no2)C1)NCC1CCCO1` (stereo not drawn), the INHIBITION is on record as 48%.
The same measure for `Cc1nnc([C@H]2C[C@H]3OCC[C@H]3N(S(=O)(=O)C3CC3)C2)o1`: 26%; for `Cc1cc(NC(=O)c2ccc(C)c(F)c2)[nH]n1`: -30.8%; for `CN(C)C(=O)CN1CCN(C(=O)c2cnn(-c3ccccc3Cl)c2)CC1`: -2.33%.
The same measure for `c1cncc(CN2CC[C@@H]3[C@@H]2CCN3Cc2ccc3c(c2)OCO3)c1`: -8.51%.
The same measure for `COc1c(CNC2CCOc3c(Cl)cccc32)c(C)nn1C` (stereo not drawn): 77.8%; for `Cc1n[nH]c(C)c1C1COCCN1C(=O)c1cccc(F)c1F` (stereo not drawn): -0.25%; for `C[C@@H]1CN(CC(C)(C)N2CCOCC2)CC[C@@]1(O)C1CCOCC1`: 27.7%.
As to `CCOc1ccc2[nH]c(=O)c(CN3CCCC(CO)(CO)C3)cc2c1`, the INHIBITION was -46.4%.
The same measure for `CCc1nc(C)c(C(=O)NCCNC(=O)Cc2cccc(F)c2)s1`: -27.9%; for `CCCN(CCC)C(=O)c1sc(C)nc1C`: -3.14%; for `Cc1cc(C)nc(-n2nc(C)c3c2NC(=O)CSC3c2cnn(C)c2)n1` (stereo not drawn): 88.8%.
In the case of `c1cc(CN2CCCCC2c2ccc(Nc3cnccn3)nc2)ccn1` (stereo not drawn) it was 43.1%; in that of `NS(=O)(=O)c1ccc(C(=O)N2CCCC2c2ccccc2)o1` (stereo not drawn), 12.7%.
The same measure for `NC(=O)CC1CCN(Cc2ccccc2OCC(F)(F)F)CC1`: 16.1%; for `CC(C)c1nc(C2CCCN2C(=O)c2cc(Cl)c[nH]2)no1` (stereo not drawn): 6.09%; for `CCN1C[C@@H]2CN(S(=O)(=O)c3cccs3)C[C@@H]2C1=O`: -24.5%.
On to `COC1CCN(C(=O)Cc2csc(-c3ccccc3)n2)CC1`, for which the INHIBITION is given as -55.9%.
The same measure for `Cc1cccc(N2CCC3(CCN(Cc4ccccn4)CC3)CC2)n1`: 15.3%; for `CC(C)(C)C(=O)N1CCC(c2noc(C3CCC(=O)N3)n2)CC1` (stereo not drawn): -17.9%.
Consider `Cc1ncsc1CN1CCC2(CC1)CC(=O)N(Cc1ccc(Cl)cc1)C2`, for which the INHIBITION worked out at -16%.
In the case of `Cc1cccc2c1C(=O)NC(c1cnc(C3CCC3)s1)N2` (stereo not drawn) it was -91.5%.
The same measure for `CC(C)OC[C@H]1CCC[C@]12CN(S(=O)(=O)c1cn(C)cn1)CCO2`: 1.7%.
Take `O=C(c1ccncc1)N1CCCC2(CCN(c3cccnc3)C2=O)C1` (stereo not drawn): the INHIBITION came to -7.7%.
On to `CC(NCc1ccccc1Cl)c1ccc2[nH]c(=O)[nH]c2c1` (stereo not drawn), for which the INHIBITION is listed as 40.9%.
In the case of `COc1ccc(N2CCC(NC(=O)c3ccc(C#N)cc3)CC2)cc1` it was 41.8%; in that of `Cc1nc(C2(NCC(=O)NCCc3cccs3)CCCC2)no1`, -81.3%; in that of `Cc1cc(N2CCC(c3n[nH]c4nccnc34)CC2)ncn1`, 58.1%.
Consider `COC(=O)CNC(=O)N1CCN(c2nc3ccccc3n2C)CC1`, for which the INHIBITION is given as 10.7%.
In the case of `CCCC(C)CS(=O)(=O)NCc1cccnc1OC` (stereo not drawn) it was 1.94%; in that of `COc1cc(OC)cc(C(=O)NCCCNc2ncccn2)c1`, -14.1%; in that of `CCc1ccc2nc(-c3cnn(C)c3)cc(C(=O)N3CCCC3)c2c1`, 7.3%.
The same measure for `Cc1cc(CN2CC[C@H]3C[C@@H](c4nccs4)O[C@@H]3C2)no1`: 57.9%.
The same measure for `CCN(Cc1ccccc1O)CC1(C)Cc2c(N)nc(N)nc2O1` (stereo not drawn): 16.7%.
Turning to `C[C@H]1CN(Cc2cnn(C)c2)C[C@@]12CCN(Cc1cccnc1)C2=O`, the INHIBITION is recorded as 48.2%.
`COc1cccc(CN2CCCC3(CCN(C(=O)N4CCCC4)C3)C2)c1` (stereo not drawn): the INHIBITION was 8.74%.
In the case of `CCc1nnsc1C(=O)N1CCN(CC(O)CC)CC1` (stereo not drawn) it was 17.8%; in that of `CCCN1CCN(C(=O)c2cccnc2)CC1`, 64.7%; in that of `CC(C)NC(=O)N1CC[C@@H]2[C@@H]1CC(=O)N2Cc1cccnc1`, 6.27%.
The same measure for `CC(C)[C@H]1CN(Cc2c[nH]nn2)C[C@@H]1NC(=O)C1CCOCC1`: 16.3%; for `N#Cc1c(Cl)nsc1NCCCN1C(=O)COc2ccccc21`: 62.4%; for `Cc1ccnc(NC(=O)C2CCCO2)c1` (stereo not drawn): 62.3%.
The same measure for `COC1(CNC(=O)c2cccc(C#N)c2)CCSC1` (stereo not drawn): 8.7%.
For `CS(=O)(=O)N1CCC(C(=O)NCCCn2cc(Cl)cn2)CC1`, the INHIBITION came out at 40.3%.
On to `CCc1cnc2c(c1Nc1cccc(OC)c1)c(=O)n(C)c(=O)n2C`, for which the INHIBITION amounted to -31%.
The same measure for `CCOCC(=O)NCC(Cc1cccc(F)c1)N1CCCCC1=O` (stereo not drawn): 54.1%.
The same measure for `N[C@H]1CN(S(=O)(=O)c2ccccc2)C[C@@H]1C1CC1`: 58.3%.
As for `O=C(c1c[nH]nn1)N1CCCC1C1CCCCC1` (stereo not drawn), the INHIBITION turned out to be 53.8%.
The same measure for `CS(=O)(=O)NCCNC(=O)C1(c2ccc(F)cc2)CC1`: 27.6%; for `Fc1cccc(Cl)c1Cn1ncnc1CSCCN1CCCC1`: 39.9%; for `COCc1nc(C(=O)N2CCCC(n3nc(C)cc3C)C2)cs1` (stereo not drawn): 25.1%.
In the case of `Cc1cc(NC(=O)c2nc(N3CCCC3)ncc2Cl)nc(C(C)C)n1` it was 66.8%; in that of `Fc1ccc(CN2CCC(c3n[nH]c4ncccc34)CC2)cc1F`, 3.45%; in that of `Fc1cc(CCNc2ccc3nccn3n2)c2c(c1)COCO2`, 48.2%.
The same measure for `Cc1nc(C2CCN(C(=O)CO)CC2)cc(N2CCOCC2)n1`: 36.8%; for `CC(=O)N1CCCC(c2ccnc(Nc3cnccn3)n2)C1` (stereo not drawn): 42.6%; for `CN(C)CCN(Cc1ccc(Cl)cc1)C(=O)c1cnccn1`: 68.3%.
`NC(=O)NC(=O)C(c1ccccc1)N1CCN(Cc2ccccc2)CC1` (stereo not drawn): the INHIBITION is given as 24%.
The same measure for `C=C(C)COc1cccc(CNCc2nc3ccccc3c(=O)[nH]2)c1`: 28.5%; for `CSCC(CCO)NC(=O)Nc1ccc(Br)cc1` (stereo not drawn): 53.8%.
The same measure for `CC(C)NC(=O)N1CCCC(Cn2cc(-c3ccc(F)cc3)nn2)C1` (stereo not drawn): 38.5%.
The same measure for `COc1cccc(OCC2CCCN(C3CCN(C(C)=O)CC3)C2)c1` (stereo not drawn): 15.1%; for `NC(=O)COc1ccc(CNCc2cc(F)ccc2F)cc1`: 1.56%.
For the molecule `CS(=O)(=O)N1Cc2ccnn2CC(C(=O)NCc2cccnc2)C1` (stereo not drawn), the INHIBITION is on record as 77.4%.
Turning to `c1ccc(OCc2noc(CN3CCN(C4CCCC4)CC3)n2)cc1`, the INHIBITION turned out to be 40.9%.
The same measure for `Cc1nc(C)c(C(=O)N2CCCC(n3ccnc3C)C2)s1` (stereo not drawn): 21.7%.
The same measure for `CCc1nc(C2CCCN2C(=O)CCc2nc(C(C)(C)C)no2)no1` (stereo not drawn): 40.2%.
The same measure for `O=C(Cn1nc2c(cc1=O)CCCC2)N[C@@H](C(=O)O)c1ccccc1`: -19%; for `CCn1cc(C(=O)n2nc(C)cc2C)c(S(=O)(=O)N2CCCCC2)n1`: 29.7%.
In the case of `CN1CCC(c2cc(C(F)(F)F)n3ccnc3n2)CC1`, the INHIBITION amounted to 26.3%.
The same measure for `CCOC(=O)N(C)CC(=O)NCCc1coc(-c2ccc(C)cc2)n1`: 11.4%; for `Cc1csc2c(N3CCNC(C(=O)Nc4ccc(F)cc4)C3)ncnc12` (stereo not drawn): 62.8%.
In the case of `CC(=O)N1CCCC1c1cc(N2CCN(C3CCCC3)CC2)cc(C)n1` (stereo not drawn) it was 34.5%; in that of `Cc1nc(CN2C(=O)CCC23CCN(Cc2ccccn2)CC3)cs1`, 19.4%; in that of `O=C(Cc1ccon1)NC1CCCN(c2ccccc2F)C1=O` (stereo not drawn), 9.72%.
In the case of `Cc1nc(CN(C)C(=O)c2cc(C)sc2NC(=O)C(C)(C)C)no1` it was 18%; in that of `COCCNC(=O)C1CN(Cc2cccnc2)Cc2ccnn2C1` (stereo not drawn), 35.7%.
Turning to `Cc1nc(CN2CCCC(CCc3ccccc3F)C2)c[nH]1` (stereo not drawn), the INHIBITION turned out to be 57.6%.
In the case of `CN1C(=O)C2(CC(=O)Nc3c2cnn3C(C)(C)C)c2c(Cl)cccc21` (stereo not drawn) it was 5.58%.

The values above are taken from ChEMBL document CHEMBL4513216, “Probing the Open Global Health Chemical Diversity Library for Multistage-Active Starting Points for Next-Generation Antimalarials” (ACS Infect Dis, 2020).
